Assay outcomes (PubChem)
Many of the other results were omitted from the sample, so hits are more common in it than they were.
TDP1 cell noCPT = qHTS for Inhibitors of human tyrosyl-DNA phosphodiesterase 1 (TDP1): qHTS in cells in absence of CPT; hit rate 15% among 420,000; DT40 Tdp1-/- hTDP1 cells, no CPT, ATP luminescence, 48 h; Potency, µM (doses to about 46.2 µM), for inactives: at the highest dose activity change, negative = growth inhibition, most hits filed as inhibitors; further: potency means the concentration at half of the fitted maximal effect; nearly all actives have a fitted effect of over 55% in size
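No-CPT arm: Tdp1-/-;hTDP1 DT40 cells (400/well) plus compounds, incubated ≥48 hr at 37 °C. Readout CellTiter-Glo luminescence.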
IL1B secr inh = blocks inflammasome-driven IL-1 beta release; THP-1 LPS/ATP IL-1B secretion, AlphaLISA, 16 h; hits give low values; hit rate 4.7% among 360,000; activity change, % at 57.5 µM; in the data active means activity change below about -50%; inconclusive means mostly about -30% to -49%
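THP-1 cells pretreated 1 hr with compounds (up to 57.5 uM final), then stimulated with LPS (250 ng/mL final) plus ATP (1.25 mM final); secreted IL-1B measured by AlphaLISA after 16 hr, decreased signal indicating inhibition.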
HT1080 IDH1KD tx = kills HT-1080 cells with IDH1 knockdown. HT-1080 IDH1 knockdown viability, ATP luminescence, 48 h. Potency, µM (doses to about 46.1 µM), inactives show at the top dose activity, negative = toxicity, most hits filed as cytotoxic. hit rate 2% among 360,000. AID 686971;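 further: potency means the concentration at half of the fitted maximal effect; 0% = DMSO wells and -100% = cell-free medium wells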
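In this qHTS, HT-1080 cells depleted of IDH1 are exposed for 48 h at 37 °C to compound titrations. Toxicity is scored from CellTiter-Glo luminescence, with DMSO as full viability and medium alone as none.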
ALOX12 inh = ALOX12 (human) lipoxygenase inhibition; P18054; purified 12hLO, xylenol orange hydroperoxide absorbance; Potency, µM (doses to about 108 µM), for inactives: top-dose activity change, negative = inhibition, usual class: inhibitors; hit rate 1.1% among 580,000; further: potency means the concentration at half of the fitted maximal effect
Target sequence (P18054 whole entry, looked up): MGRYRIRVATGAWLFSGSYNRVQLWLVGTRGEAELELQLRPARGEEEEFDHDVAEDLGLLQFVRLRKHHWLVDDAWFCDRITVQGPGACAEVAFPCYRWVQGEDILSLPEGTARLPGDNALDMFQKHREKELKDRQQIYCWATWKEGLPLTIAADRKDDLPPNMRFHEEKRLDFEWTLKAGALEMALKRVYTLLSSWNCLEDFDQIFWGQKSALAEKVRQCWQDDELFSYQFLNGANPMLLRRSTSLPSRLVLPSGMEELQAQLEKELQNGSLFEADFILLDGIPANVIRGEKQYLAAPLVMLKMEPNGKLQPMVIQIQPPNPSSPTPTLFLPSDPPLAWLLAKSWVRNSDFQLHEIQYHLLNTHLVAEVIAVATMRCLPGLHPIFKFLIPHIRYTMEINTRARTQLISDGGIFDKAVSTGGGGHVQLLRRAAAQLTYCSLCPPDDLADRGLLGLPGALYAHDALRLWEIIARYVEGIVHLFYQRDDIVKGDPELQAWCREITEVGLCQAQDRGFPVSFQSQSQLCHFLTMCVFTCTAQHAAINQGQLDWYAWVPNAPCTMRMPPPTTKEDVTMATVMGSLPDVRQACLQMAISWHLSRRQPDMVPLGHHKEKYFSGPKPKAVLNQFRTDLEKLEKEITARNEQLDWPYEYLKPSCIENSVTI
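Purified human 12hLO (150 nM final) in 25 mM Hepes, 0.01% Triton X-100, pH 7.0 was preincubated 15 min at room temperature with compound. Then 40 uM arachidonic acid was added, 30 min. Hydroperoxide was read by Fe-XO absorbance ratio 573/405 nm.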
HT1080-NT tox = kills 2HG-producing HT-1080-NT fibrosarcoma cells; HT-1080-NT fibrosarcoma viability, CellTiter-Glo ATP luminescence, 48 h; Potency, µM (highest dose often 46.1 µM), for inactives: at the top dose activity, negative = less viability, usual class: cytotoxic; hit rate 1.6% among 360,000; AID 686970;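 further: NT is the 2HG producing partner of a matched IDH1 knockdown line; potency means the concentration at half of the fitted maximal effect; 0% = DMSO-treated cells and -100% = media-only wells without cells; nearly all actives have a fitted effect of over 55% in size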
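Fibrosarcoma NT cells, 750 per well in 5% FBS RPMI, were exposed to compound for 48 hours. Viability: CellTiter-Glo luminescence.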
TDP1 cell CPT = DT40-hTDP1 cell growth loss with CPT; Potency, µM (series often up to 46.2 µM), without a hit: at the highest dose activity change, negative = growth inhibition, actives largely listed as inhibitors; chicken DT40 Tdp1-/-;hTDP1 cells + 20 nM CPT, ATP luminescence, 48 h; AID 686979; hit rate 12% among 420,000; further: potency means the concentration at half of the fitted maximal effect; nearly all actives have a fitted effect of over 55% in size
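Chicken DT40 Tdp1-/- cells stably complemented with human TDP1 were seeded at 400 cells/well in medium containing 20 nM camptothecin, exposed to pin-transferred compounds, and grown at 37 °C for at least 48 hr. Viability was read as ATP luminescence.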
Starred values were filed as active, the others as inactive; i = inactive; u = inconclusive; x = not tested or not shown; [ ] = another dose, or the depositor's remark. Unless noted, the call rests on the fitted dose curve; in most records, active means well fitted curve in the direction sought with a large enough effect; inconclusive means small, poorly fitted or top-dose-only effect, or another doubt; inactive means no such curve, though single readings can be large; an effect the other way counts as inactive or inconclusive. Unless noted, on the % scale 0 is the no-effect control and ±100 the full control effect.

SMILES	TDP1 cell noCPT	IL1B secr inh	HT1080 IDH1KD tx	ALOX12 inh	HT1080-NT tox	TDP1 cell CPT
Cc1ccc(CN2CCN(C3CCN(C(=O)c4ccccc4)CC3)C(=O)C2=O)cc1	-8%	x	x	-16%	x	-17%
O=c1[nH]c2cc3c(cc2cc1CN(Cc1nnnn1CC1CCCO1)C1CCCC1)OCO3 (stereo unspecified)	13µM*	3	-2%	4%	-4%	u
O=S(=O)(Nc1cccc2cccnc12)c1ccc(F)cc1	x	x	x	19%	x	x
C=CCNc1nc(C(F)(F)F)nc2c1nnn2Cc1ccccc1Cl	u	0	-6%	10%	-8%	u
Cn1nc(C(=O)Nc2ccc(S(=O)(=O)N3CCCCC3)cc2)ccc1=O	21µM*	12	-10%	-22%	-17%	u
Cc1ccc(C)c(NC(=O)CN(C)C(=O)c2cccc(S(=O)(=O)N3CCCC3)c2)c1	-1%	4	-1%	-3%	-4%	5%
CN(Cc1cccnc1)c1ccc2ncc(Nc3cccc(C(F)(F)F)c3)n2n1	x	x	x	-12%[176 µM]	x	x
Cn1nnnc1SCC(=O)N1N=C(c2ccc(Cl)cc2)CC1c1ccco1 (stereo unspecified)	16µM*	-8	-18%	u	-3%	21µM*
OC12CC3CC(C1)CC(NCc1cccs1)(C3)C2	x	x	x	29%	x	x
CCN1CCN(S(=O)(=O)Cc2ccccc2)CC1	-5%	1	0%	-16%	5%	3%
COc1ccc(/C=C(/C#N)c2c(F)cccc2Cl)cc1	x	x	x	-6%	x	x
CC(C)(C)C(=O)N1CCN(c2nc3ccc(Br)cc3s2)CC1	16µM*	-2	-6%	8%	-12%	16µM*
CCOC(=O)N1CCC(Nc2ccc(Cl)cc2N)CC1	x	x	x	11%[22.9 µM]	x	x
CS(=O)(=O)c1ccc(OCC2(CNC(=O)c3cnccn3)C[C@@H](O)[C@@H](O)C2)cc1 (stereo partly specified)	x	x	x	98%	x	x
COc1ccc(CCNC(=O)c2nc(SCc3ccc(C)cc3)ncc2Cl)cc1OC	10µM*	x	x	-13%	x	12µM*
CCCc1ccc(C(=O)NNC(=O)c2ccc(Br)cc2)cc1	-12%	i	9%	-12%	1%	-1%
CC[C@@H]1C(c2cccc(Cl)c2)=NN(c2ccc(Br)cc2)[C@H]1C(=O)N1CCOC1=O	u	-66*	u	x	u	u
CC1CC(C)CN(C(=O)C(NS(=O)(=O)c2ccc(Br)s2)c2ccccc2)C1 (stereo unspecified)	15µM*	2	u	-18%	-26%	18µM*
Cc1ccc(C(=O)N2CCc3[nH]nc(C(=O)N(C)C)c3C2)cc1F	x	x	x	4%	x	x
O=C1N=C(N2CCC(Cc3ccccc3)CC2)S/C1=C/c1cn[nH]c1-c1ccccc1	16µM*	u	-10%	0%	0%	u
COc1cc(CNc2ccc(CNc3ncn[nH]3)cc2)ccc1OCC(=O)NC(C)(C)C	16µM*	-3	-6%	12%	-5%	u
CCN(CC)S(=O)(=O)c1ccc(SCC(=O)c2c(N)n(C3CC3)c(=O)[nH]c2=O)nc1	21µM*	35	-18%	u	-13%	u
O=C(N/N=C/c1ccc(-c2ccc([N+](=O)[O-])cc2)o1)[C@H]1C[C@@H]1c1ccccc1	u	15	11%	-4%	3%	u
O=C(CNC(=O)c1ccccc1)OC(C(=O)O)c1ccc(F)cc1 (stereo unspecified)	u	19	-1%	-21%	15%	u
OC(COc1cccc2ccccc12)CN1CCN(c2ccc(Cl)cc2)CC1 (stereo unspecified)	23µM*	-14	-10%	-6%	-20%	u
SMILES	TDP1 cell noCPT	IL1B secr inh	HT1080 IDH1KD tx	ALOX12 inh	HT1080-NT tox	TDP1 cell CPT
Cc1cccc(C)c1OCc1cc(C(=O)N2CCN(c3ccc(F)cc3)CC2)no1	-24%	-51*	-15%	7%	-4%	u
COc1cccc(C(=O)N(CN2CCCC2=O)c2ccccc2OC)c1	-15%	14	4%	-4%	-6%	-19%
CCCCCCn1c(=O)n2n(c1=O)[C@@H]1CN(S(=O)(=O)c3ccc(C)cc3)C[C@]1(O)[C@@H](OC(=O)NCc1ccccc1F)C2	u	-1	u	-48%	u	u
Cn1c(Cn2c(=O)sc3ccccc32)nnc1SCC(=O)NC1CCCC1	-9%	-15	1%	439%	16%	16µM*
CCC1C(=O)NCCN1Cc1ccc2c(c1)CN(Cc1ccc(OC)c(OC)c1)CCO2 (stereo unspecified)	-25%	x	x	18%	x	0%[9.04 µM]
CCOc1ccccc1CNC(=O)CCn1ccc2cc(S(=O)(=O)N3CCC(C)CC3)ccc21	12µM*	x	x	0%	x	9.2µM*
O=C(NCc1cccc(F)c1)c1nc(-c2ccc(Br)o2)no1	x	x	x	-21%	x	x
O=c1[nH]nc(SCCS(=O)(=O)c2ccc(F)cc2)n1-c1ccc2c(c1)OCCO2	16µM*	-92*	u	94%	-17%	u
COc1ccc(C2=NN(C(=O)c3ccccc3)C(c3ccccc3)C2)c(O)c1 (stereo unspecified)	18µM*	-2	-9%	0%	-17%	u
O=C(CN1CCCC1=O)NC1CCCc2c1cnn2-c1cc(F)cc(F)c1 (stereo unspecified)	-6%	8	2%	4%	0%	-5%
Cc1ccc(/C=C/c2onc(C)c2S(=O)(=O)N2CCC(C(=O)N3CCN(c4ccccc4F)CC3)CC2)cc1	2.6µM*	x	x	-19%	x	21µM*
Cc1ccc(-c2nn(-c3cc(N4CCNCC4)ccc3[N+](=O)[O-])c(=O)c3ccccc23)cc1	4.1µM*	-182*	u	-17%	15µM*	3.7µM*
CCOc1ccc(CCNC(=O)c2nn(C)c3c2CS(=O)(=O)c2ccccc2-3)cc1	3.7µM*	-3	0%	0%	-7%	u
CCCOc1ccc(/C(O)=C2\C(=O)C(=O)NC2c2ccc(Cl)cc2)cc1 (stereo unspecified)	x	x	x	-62%	x	x
